The campaign covered roughly 5,500 compounds. About 2,000 (36%) were called active. Inconclusive results (about 18%) are left out. Cut-off read from the data, not from the text of the source: active = normalized growth mostly below about 0.91 (no sharp cut-off); inconclusive = no clear call, values can overlap the other calls; inactive = mostly above about 0.92. This is one part of the list.
Assay: chemical genetic growth profiling, strain panel (AID 1159580);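 note: tested at 20 µM; growth read once vehicle control cultures reached saturation at 30 °C; 1 = growth at the plate median or of vehicle wells; lower values mean less growth of the strain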
Conditions: S. cerevisiae deletion strains, growth OD

Measured: normalized growth

CCCCCCCCCCCCCC(=O)OC1C(C)C2(O)C(C=C(CO)CC3(O)C(=O)C(C)=CC32)C2C(C)(C)C12OC(C)=O (centres undefined)
inactive: locus YAL013W, strain DEP1, hits give low values 1 | locus YAL021C, strain ccr4, hits give low values 0.982 | locus YAL026C, strain drs2, hits give low values 0.985 | locus YAL030W, strain snc1, hits give low values 0.991 | locus YBL061C, strain skt5, hits give low values 0.981 | locus YBR009C, strain hhf1, hits give low values 0.965 | locus YBR021W, strain FUR4, hits give low values 0.988 | locus YBR023C, strain chs3, hits give low values 0.97 | locus YBR171W, strain sec66, hits give low values 0.981 | locus YBR229C, strain ROT2, hits give low values 1.02 | locus YBR231C, strain swc5, hits give low values 0.98 | locus YBR279W, strain paf1, hits give low values 0.988 | locus YCL011C, strain gbp2, hits give low values 0.98 | locus YCL016C, strain dcc1, hits give low values 0.996 | locus YCL029C, strain bik1, hits give low values 0.996 | locus YCL061C, strain MRC1, hits give low values 0.987 | locus YCL069W, strain vba3, hits give low values 0.986 | locus YCR088W, strain abp1, hits give low values 0.989 | locus YDL005C, strain med2, hits give low values 0.988 | locus YDL035C, strain GPR1, hits give low values 1.06 | locus YDL040C, strain nat1, hits give low values 0.979 | locus YDL074C, strain BRE1, hits give low values 1.04 | locus YDL101C, strain DUN1, hits give low values 1.01 | locus YDL134C, strain PPH21, hits give low values 1.01 | locus YDL185W, strain tfp1, hits give low values 1.01 | locus YDL192W, strain arf1, hits give low values 0.997 | locus YDR001C, strain nth1, hits give low values 0.978 | locus YDR069C, strain doa4, hits give low values 0.985 | locus YDR101C, strain arx1, hits give low values 0.996 | locus YDR137W, strain rgp1, hits give low values 0.97 | locus YDR150W, strain NUM1, hits give low values 1 | locus YDR159W, strain sac3, hits give low values 0.969 | locus YDR162C, strain NBP2, hits give low values 1.03 | locus YDR195W, strain ref2 0.96 | locus YDR297W, strain sur2, hits give low values 0.985 | locus YDR318W, strain mcm21, hits give low values 0.985 | locus YDR334W, strain swr1, hits give low values 0.989 | locus YDR335W, strain msn5, hits give low values 0.987 | locus YDR388W, hits give low values 0.99 | locus YDR392W, strain spt3, hits give low values 0.919 | locus YDR502C, strain sam2, hits give low values 1 | locus YEL003W, strain gim4, hits give low values 0.982 | locus YEL037C, strain rad23, hits give low values 0.978 | locus YEL061C, strain CIN8 (second series), hits give low values 0.976 | locus YEL061C, strain CIN8, hits give low values 1.01 | locus YER015W, strain faa2, hits give low values 0.986 | locus YER016W, strain bim1, hits give low values 0.98 | locus YER110C, hits give low values 0.994 | locus YER111C, strain swi4, hits give low values 0.965 | locus YER155C, strain BEM2 (second series), hits give low values 0.987 | locus YER155C, strain BEM2, hits give low values 0.996 | locus YER167W, strain BCK2, hits give low values 0.988 | locus YFR010W, strain ubp6, hits give low values 0.977 | locus YGL078C, strain dbp3, hits give low values 0.99 | locus YGL086W, strain mad1, hits give low values 0.978 | locus YGL167C, strain pmr1, hits give low values 0.989 | locus YGL173C, strain kem1, hits give low values 0.984 | locus YGL227W, strain vid30, hits give low values 0.979 | locus YGL240W, strain doc1, hits give low values 0.976 | locus YGL248W, strain PDE1, hits give low values 1.02 | locus YGL253W, strain hxk2, hits give low values 0.98 | locus YGR078C, strain PAC10, hits give low values 1.03 | locus YGR135W, strain pre9, hits give low values 1.01 | locus YGR229C, strain SMI1, hits give low values 1.02 | locus YGR252W, strain gcn5, hits give low values 1.04 | locus YHR013C, strain ard1, hits give low values 0.934 | locus YHR027C, strain rpn1, hits give low values 0.994 | locus YHR030C, strain SLT2, hits give low values 0.995 | locus YHR079C, strain IRE1 (second series), hits give low values 0.992 | locus YHR094C, strain hxt1, hits give low values 0.994 | locus YHR129C, strain ARP1, hits give low values 0.997 | locus YHR142W, strain chs7, hits give low values 0.952 | locus YHR200W, strain rpn10, hits give low values 0.989 | locus YIL066C, strain RNR3, hits give low values 1.01 | locus YIL073C, strain SPO22, hits give low values 0.986 | locus YIL125W, strain kgd1, hits give low values 0.991 | locus YIR030C, strain dcg1, hits give low values 0.994 | locus YJL092W, strain hpr5, hits give low values 0.984 | locus YJL095W, strain BCK1 (second series), hits give low values 0.99 | locus YJL095W, strain BCK1, hits give low values 1 | locus YJL115W, strain asf1, hits give low values 0.979 | locus YJL129C, strain trk1, hits give low values 0.962 | locus YJL134W, strain LCB3, hits give low values 0.992 | locus YJL154C, strain vps35, hits give low values 0.986 | locus YJL164C, strain tpk1, hits give low values 1.01 | locus YJL166W, strain qcr8, hits give low values 0.981 | locus YJL168C, strain set2, hits give low values 0.993 | locus YJL187C, strain SWE1 (second series), hits give low values 1.02 | locus YJL187C, strain SWE1, hits give low values 0.99

— PubChem BioAssay AID1159580 (chemical genetic matrix, 2015)
